Values joined by “and” are separate entries in the source; they are usually repeats but may differ in a detail not shown here. Equal entries are not always repeated. Hit rate of the full screen: of about 5,500 compounds, about 2,000 (36%) were called active. About 18% were inconclusive and are not listed. Cut-off read from the data, not from the text of the source: active = normalized growth mostly below about 0.91 (no sharp cut-off); inconclusive = no clear call, values can overlap the other calls; inactive = mostly above about 0.92. Some of the results follow.
Experiment: chemical genetic growth profiling, strain panel (AID 1159580);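 note: tested at 20 µM; growth read once vehicle control cultures reached saturation at 30 °C; 1 = growth at the plate median or of vehicle wells; lower values mean less growth of the strain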
Settings: growth OD

Measured: normalized growth

COc1cccc(OC)c1OCCNCC1COc2ccccc2O1 (centres undefined)
inactive: S. cerevisiae deletion strains, locus YAL013W, strain DEP1, stronger effect = lower value 1.02 | S. cerevisiae deletion strains, locus YAL040C, strain CLN3, stronger effect = lower value 0.995 | S. cerevisiae deletion strains, locus YBR021W, strain FUR4, stronger effect = lower value 0.991 | S. cerevisiae deletion strains, locus YBR229C, strain ROT2, stronger effect = lower value 1.01 | S. cerevisiae deletion strains, locus YCL029C, strain bik1, stronger effect = lower value 0.982 | S. cerevisiae deletion strains, locus YCL061C, strain MRC1 (second series), stronger effect = lower value 0.999 | S. cerevisiae deletion strains, locus YDL035C, strain GPR1, stronger effect = lower value 1.01 | S. cerevisiae deletion strains, locus YDL074C, strain BRE1, stronger effect = lower value 1.04 | S. cerevisiae deletion strains, locus YDL101C, strain DUN1, stronger effect = lower value 1.03 | S. cerevisiae deletion strains, locus YDL134C, strain PPH21, stronger effect = lower value 1.01 | S. cerevisiae deletion strains, locus YDL185W, strain tfp1, stronger effect = lower value 0.991 | S. cerevisiae deletion strains, locus YDL192W, strain arf1, stronger effect = lower value 0.99 | S. cerevisiae deletion strains, locus YDR101C, strain arx1, stronger effect = lower value 0.965 | S. cerevisiae deletion strains, locus YDR150W, strain NUM1, stronger effect = lower value 1.02 | S. cerevisiae deletion strains, locus YDR162C, strain NBP2, stronger effect = lower value 1.04 | S. cerevisiae deletion strains, locus YDR318W, strain mcm21, stronger effect = lower value 0.966 | S. cerevisiae deletion strains, locus YDR363W, strain ESC2, stronger effect = lower value 0.955 | S. cerevisiae deletion strains, locus YDR388W, stronger effect = lower value 0.983 | S. cerevisiae deletion strains, locus YDR502C, strain sam2, stronger effect = lower value 0.995 | S. cerevisiae deletion strains, locus YEL061C, strain CIN8, stronger effect = lower value 1.01 | S. cerevisiae deletion strains, locus YER002W, strain NOP16, stronger effect = lower value 1 | S. cerevisiae deletion strains, locus YER110C, stronger effect = lower value 0.978 | S. cerevisiae deletion strains, locus YER155C, strain BEM2, stronger effect = lower value 1.01 | S. cerevisiae deletion strains, locus YER167W, strain BCK2, stronger effect = lower value 1 | S. cerevisiae deletion strains, locus YGL078C, strain dbp3, stronger effect = lower value 0.991 | S. cerevisiae deletion strains, locus YGL086W, strain mad1, stronger effect = lower value 0.974 | S. cerevisiae deletion strains, locus YGL248W, strain PDE1, stronger effect = lower value 1.02 | S. cerevisiae deletion strains, locus YGR078C, strain PAC10, stronger effect = lower value 1.03 | S. cerevisiae deletion strains, locus YGR135W, strain pre9, stronger effect = lower value 0.975 | S. cerevisiae deletion strains, locus YGR229C, strain SMI1, stronger effect = lower value 1.01 and 0.909 | S. cerevisiae deletion strains, locus YGR252W, strain gcn5, stronger effect = lower value 0.907 | S. cerevisiae deletion strains, locus YHR030C, strain SLT2, stronger effect = lower value 1.01 | S. cerevisiae deletion strains, locus YHR079C, strain IRE1 (second series), stronger effect = lower value 0.978 | S. cerevisiae deletion strains, locus YHR094C, strain hxt1, stronger effect = lower value 0.992 | S. cerevisiae deletion strains, locus YHR129C, strain ARP1, stronger effect = lower value 1.01 | S. cerevisiae deletion strains, locus YHR200W, strain rpn10, stronger effect = lower value 0.977 | S. cerevisiae deletion strains, locus YIL066C, strain RNR3, stronger effect = lower value 1.01 | S. cerevisiae deletion strains, locus YIL073C, strain SPO22, stronger effect = lower value 0.999 | S. cerevisiae deletion strains, locus YIL125W, strain kgd1, stronger effect = lower value 0.97 | S. cerevisiae deletion strains, locus YIR030C, strain dcg1, stronger effect = lower value 0.986 | S. cerevisiae deletion strains, locus YJL095W, strain BCK1, stronger effect = lower value 0.992 | S. cerevisiae deletion strains, locus YJL134W, strain LCB3, stronger effect = lower value 1.01 | S. cerevisiae deletion strains, locus YJL168C, strain set2, stronger effect = lower value 0.98 | S. cerevisiae deletion strains, locus YJL187C, strain SWE1 (second series), stronger effect = lower value 1.02 | S. cerevisiae deletion strains, locus YJR043C, strain POL32, stronger effect = lower value 1.01 | S. cerevisiae deletion strains, locus YJR075W, strain HOC1, stronger effect = lower value 1.01 and 0.99 | S. cerevisiae deletion strains, locus YKL009W, strain mrt4, stronger effect = lower value 1 | S. cerevisiae deletion strains, locus YKL068W, stronger effect = lower value 0.995 | S. cerevisiae deletion strains, locus YKL085W, strain MDH1 (second series), stronger effect = lower value 1.03 | S. cerevisiae deletion strains, locus YKL085W, strain MDH1, stronger effect = lower value 1.03 | S. cerevisiae deletion strains, locus YKL190W, strain CNB1, stronger effect = lower value 1.01 | S. cerevisiae deletion strains, locus YKR001C, strain vps1, stronger effect = lower value 0.999 | S. cerevisiae deletion strains, locus YLR039C, strain RIC1, stronger effect = lower value 1.11 | S. cerevisiae deletion strains, locus YLR058C, strain SHM2, stronger effect = lower value 1.02 | S. cerevisiae deletion strains, locus YLR102C, strain apc9, stronger effect = lower value 0.983 | S. cerevisiae deletion strains, locus YLR262C, strain YPT6, stronger effect = lower value 1.16 | S. cerevisiae deletion strains, locus YLR268W, strain sec22, stronger effect = lower value 0.98 | S. cerevisiae deletion strains, locus YLR330W, strain CHS5, stronger effect = lower value 1.01 | S. cerevisiae deletion strains, locus YLR342W, strain FKS1 (second series), stronger effect = lower value 0.965 | S. cerevisiae deletion strains, locus YLR371W, strain rom2, stronger effect = lower value 0.982 | S. cerevisiae deletion strains, locus YLR418C, strain cdc73, stronger effect = lower value 0.983 | S. cerevisiae deletion strains, locus YML016C, strain PPZ1, stronger effect = lower value 1.01 | S. cerevisiae deletion strains, locus YML032C, strain rad52, stronger effect = lower value 0.96 | S. cerevisiae deletion strains, locus YML124C, strain tub3, stronger effect = lower value 0.989 | S. cerevisiae deletion strains, locus YMR078C, strain ctf18, stronger effect = lower value 0.985 | S. cerevisiae deletion strains, locus YMR223W, strain ubp8, stronger effect = lower value 0.963 | S. cerevisiae deletion strains, locus YMR263W, strain SAP30, stronger effect = lower value 1.02 and 0.998 | S. cerevisiae deletion strains, locus YMR307W, strain GAS1, stronger effect = lower value 1.08 and 0.993 | S. cerevisiae deletion strains, locus YNL067W, strain RPL9B, stronger effect = lower value 1.02 | S. cerevisiae deletion strains, locus YNL128W, strain TEP1, stronger effect = lower value 1.02 and 1.01 | S. cerevisiae deletion strains, locus YNL153C, strain GIM3, stronger effect = lower value 1.03 | S. cerevisiae deletion strains, locus YNL175C, strain NOP13, stronger effect = lower value 1.02 | S. cerevisiae deletion strains, locus YNL197C, strain WHI3, stronger effect = lower value 1.04 | S. cerevisiae deletion strains, locus YNL224C, strain SQS1, stronger effect = lower value 0.999 | S. cerevisiae deletion strains, locus YNL233W, strain BNI4, stronger effect = lower value 1.02 | S. cerevisiae deletion strains, locus YNL250W, strain rad50, stronger effect = lower value 1.01 | S. cerevisiae deletion strains, locus YNL271C, strain bni1, stronger effect = lower value 0.983 | S. cerevisiae deletion strains, locus YNL298W, strain CLA4, stronger effect = lower value 0.977 | S. cerevisiae deletion strains, locus YNL307C, strain MCK1, stronger effect = lower value 0.975 | S. cerevisiae deletion strains, locus YNL322C, strain KRE1, stronger effect = lower value 1.02 and 0.982 | S. cerevisiae deletion strains, locus YNR052C, strain pop2, stronger effect = lower value 0.966 | S. cerevisiae deletion strains, locus YOL006C, strain TOP1, stronger effect = lower value 1.03 | S. cerevisiae deletion strains, locus YOL012C, strain htz1 1.66 | S. cerevisiae deletion strains, locus YOL147C, strain pex11, stronger effect = lower value 0.991 | S. cerevisiae deletion strains, locus YOR061W, strain CKA2, stronger effect = lower value 1.02 | S. cerevisiae deletion strains, locus YOR069W, strain VPS5, stronger effect = lower value 1.01 | S. cerevisiae deletion strains, locus YOR083W, strain WHI5 (second series), stronger effect = lower value 1.02 | S. cerevisiae deletion strains, locus YOR136W, strain idh2, stronger effect = lower value 0.992 | S. cerevisiae deletion strains, locus YOR144C, strain elg1, stronger effect = lower value 0.994 | S. cerevisiae deletion strains, locus YOR184W, strain ser1, stronger effect = lower value 0.954 | S. cerevisiae deletion strains, locus YOR316C, strain cot1, stronger effect = lower value 0.988 | S. cerevisiae deletion strains, locus YPL055C, strain LGE1, stronger effect = lower value 1.07 and 0.961 | S. cerevisiae deletion strains, locus YPL241C, strain CIN2, stronger effect = lower value 1.01 | S. cerevisiae deletion strains, locus YPR119W, strain clb2, stronger effect = lower value 0.983 | S. cerevisiae deletion strains, locus YPR141C, strain kar3, stronger effect = lower value 0.987 | S. cerevisiae deletion strains, locus YPR163C, strain tif3, stronger effect = lower value 0.985 | S. cerevisiae deletion strains, locus YPR167C, strain met16, stronger effect = lower value 0.986 | S. cerevisiae deletion strains, strain wtn01, stronger effect = lower value 0.988 | S. cerevisiae strains, strain wild type, stronger effect = lower value 1.01
